SENP6 block: SENP6 protease inhibitors, primary screen, biochemical, luminescence, uHTS. Sentrin-specific protease 6 (Homo sapiens), Q9GZR1. Recombinant SENP6 catalytic domain, aminoluciferin luminescence. inhibition, % at 10 µM. actives 1.8% (n = 330,000);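 active means inhibition above about 50% at the single tested dose, limit read from the data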
Target sequence (Q9GZR1 628-1112 limits assumed): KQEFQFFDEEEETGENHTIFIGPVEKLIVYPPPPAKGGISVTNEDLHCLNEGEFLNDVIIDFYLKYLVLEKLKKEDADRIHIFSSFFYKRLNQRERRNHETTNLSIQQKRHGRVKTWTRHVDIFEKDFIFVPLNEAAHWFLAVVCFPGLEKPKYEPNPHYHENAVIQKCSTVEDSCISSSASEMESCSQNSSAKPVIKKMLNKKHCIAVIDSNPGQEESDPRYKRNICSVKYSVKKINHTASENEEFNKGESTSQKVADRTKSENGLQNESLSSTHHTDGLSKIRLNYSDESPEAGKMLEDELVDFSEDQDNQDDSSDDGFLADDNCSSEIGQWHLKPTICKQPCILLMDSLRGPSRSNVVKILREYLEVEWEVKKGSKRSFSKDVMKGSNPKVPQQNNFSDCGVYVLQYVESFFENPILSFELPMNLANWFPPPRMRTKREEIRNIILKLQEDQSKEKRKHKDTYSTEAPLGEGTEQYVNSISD
SENP7 block: SENP7 protease inhibitors, primary screen, biochemical, luminescence, uHTS | Sentrin-specific protease 7 (Homo sapiens), Q9BQF6 | recombinant SENP7, Z-RLRGG-aminoluciferin luminescence, 40 min | inhibition, % at 5 µM | actives 1.5% (n = 330,000) | AID 434973, 2010;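 active means inhibition above about 50% at the single test dose, limit read from the data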
SENP8 block-1: SENP8 protease inhibitors, primary screen, biochemical, luminescence. Sentrin-specific protease 8 (Homo sapiens), Q96LD8. purified SENP8, Z-RLRGG-aminoluciferin cleavage. inhibition, % at 10 µM. actives 1.2% (n = 330,000). AID 2540, 2010; in the data active means inhibition above about 50%
SENP8 block-2: human SENP8 protease inhibitors, primary screen, biochemical, fluorescence, Nedd8 protein substrate, uHTS; Sentrin-specific protease 8 (Homo sapiens), Q96LD8; recombinant SENP8; inhibition, % at 20 µM; actives 0.64% (n = 360,000); AID 602440, 2012; in the data active means inhibition mostly above about 40%, no sharp cut-off; inactive means mostly below about 27%
Platelet DG rel: inhibitors of platelet dense granule secretion, primary screen, cell-based, MLPCN, human platelets | actives 0.22% (n = 300,000) | human platelet-rich plasma, SFLLRN dense granule ATP release, luminescence | inhibition, %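 (compounds screened at 7.5 µM in platelet-rich plasma)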;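 active means mean replicate score, as percent of positive control, at or above 50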
SENP8 inh conf: human SENP8 protease inhibitors, confirmation, biochemical, Nedd8 protein substrate, single concentration. shares compounds with SENP8 block-2. purified SENP8, Nedd8-AMC/pro-Nedd8 cleavage fluorescence, 30 min. inhibition, % at 25 µM. actives 15% (n = 1,400). AID 624319, 2012; in the data active means inhibition mostly above about 39%, no sharp cut-off; inactive means mostly below about 34%
A number is an active result; - = inactive; . = not tested or not shown. Rows were chosen to be rich in hits. Some 2.4% of all compounds tested hit in one or more screens of this group.

SMILES | SENP6 block | SENP7 block | SENP8 block-1 | SENP8 block-2 | Platelet DG rel | SENP8 inh conf
COCc1[nH][nH]c(=O)c1C=Nc1ccc(Cl)cc1 | - | - | - | 48.2 | - | -
COc1ccccc1CNC(=O)[C@H](C)N1C(=O)N2CCc3c([nH]c4ccccc34)[C@@]2(C)C1=O | - | - | - | 42.8 | - | -
O=C(c1ncn(Cc2ccccc2)c1C(=O)N1CCc2ccccc2C1)N1CCc2ccccc2C1 | - | - | - | 52 | . | 58
CC(=O)NC1C(=O)N=C(SCC(=O)Nc2cccc(Cl)c2)NC1=O (configuration not stated) | - | - | - | - | - | .
COc1ccc(NC(=S)NC(NC(=O)c2cccc(C)c2)C(Cl)(Cl)Cl)c([N+](=O)[O-])c1 (configuration not stated) | - | - | - | 42.2 | . | -
CN(Cc1c(F)cccc1Cl)C(=O)c1cnc2ccccc2n1 | - | - | - | - | - | .
COc1ccc(-c2ccc(C(=O)Nc3ccc4c(c3)OCO4)c3occc23)c(C)c1 | . | . | . | - | . | .
CC1(OC(=O)CCc2ccccc2)C(=O)C=C2C=C3CCCN3C=C2C1=O (configuration not stated) | - | - | - | 55.0 | - | 42.6
CCOC(=O)COc1ccc2ccccc2c1/C=C/[N+](=O)[O-] | . | . | . | - | - | .
Cc1ccc(/C=C2/NC(=O)N(c3ccccc3)C2=O)o1 | - | - | - | - | - | .
O=C(/C=C/c1ccc(Cl)cc1)N1CCN(c2ccc(Cl)cc2[N+](=O)[O-])CC1 | - | - | - | 43 | - | -
C[C@H](NC(=O)C1CCN(S(=O)(=O)c2ccccc2)CC1)C(=O)NCc1ccccn1 | - | - | - | - | - | .
O=C(NCc1ccccc1)c1ccccc1 | . | . | . | 62 | . | -
CCN1C(=O)/C(=C/N2CC(C)CC(C)C2)SC1=S (configuration not stated) | - | - | - | - | - | .
Cc1ccc(C(=O)O)cc1NC(=O)CSc1ncnc2sc3c(c12)CCC3 | - | - | - | - | - | .
CCCCOC(=O)C1=C(C)NC2(O)c3ccccc3C(=O)C12O (configuration not stated) | - | - | - | 46.5 | - | 65.0
CCN(CC)CCNc1ccc(CO)c2sc3ccccc3c(=O)c12 | - | - | - | - | - | .
CCN(CC)c1ccc(NC2CC(=O)N(CCc3ccc(OC)cc3)C2=O)cc1 (configuration not stated) | - | - | - | 73.6 | - | -
O=C(c1cc(-c2ccc(F)cc2)on1)N1CCCCCC1 | - | - | - | - | - | .
COCCNC(=S)NN=C1CCCCC1 | - | - | - | 46.2 | - | -
O=C(CN1C(=O)CSC1=O)N1CCc2ccccc2C1 | - | - | - | 41.8 | - | 62.9
CCOC(=O)c1sc(NC(C)=O)cc1C | - | - | - | - | - | .
O=C(Cn1cc(C(=O)C(=O)N2CCOCC2)c2ccccc21)Nc1cccc(C(F)(F)F)c1 | . | . | . | - | . | .
COc1ccc(N=C2S/C(=C\c3ccc(C)s3)C(=O)N2CC(C)C)cc1 | - | - | - | 44 | - | -
O=C(C1CCCCC1)N1CCCc2ccccc21 | - | - | - | - | - | .
SMILES | SENP6 block | SENP7 block | SENP8 block-1 | SENP8 block-2 | Platelet DG rel | SENP8 inh conf
O=C1CC(c2ccccc2)Oc2cc(O)ccc21 (configuration not stated) | - | - | - | - | - | .
Cc1cc(=O)n(-c2ccc3ccccc3n2)[nH]1 | - | - | - | 47 | - | -
Cc1cc(Cl)ccc1NC(=O)CCC(=O)N/N=C/c1cc([N+](=O)[O-])ccc1O | - | - | - | - | - | .
O=C(OCc1cn([C@@H]2C[C@H](c3ccc(Cl)cc3)N(C(=O)C3CCCCC3)C[C@H]2O)nn1)c1ccccc1 | . | . | . | - | . | .
CC(C)c1ccc(/C=C/C2=NNC(=O)CC2)cc1 | - | - | - | - | - | .
COc1ccc2c(Cl)c(-c3nnc4n3CCCCC4)sc2c1 | - | - | - | 48 | - | -
COc1ccccc1/C=N\Nc1ccccc1[N+](=O)[O-] | 94 | 99 | 90 | 50 | - | -
COc1ccc2nc3sc(C(=O)N4CCN(C)CC4)cc3cc2c1 | - | - | - | - | - | .
Cc1cccc(Nc2nc(N3CCN(C)CC3)nc(N)c2[N+](=O)[O-])c1 | - | - | - | 40 | - | -
CCOC(=O)/C(C#N)=C\C=C1C=CN(C)C=C1 | - | - | - | 52 | - | -
CCOc1ccc(NC(=O)c2cc3ccccc3cc2OC)cc1 | - | - | - | - | - | .
CCOc1ccc(S(=O)(=O)N2CCN(CC(O)COc3cccc([N+](=O)[O-])c3)CC2)cc1 (configuration not stated) | - | - | - | - | - | .
O=C(NCCc1cccc(Cl)c1)c1cccc([N+](=O)[O-])c1 | - | - | - | - | - | .
NC(=O)N/N=C/C=C/c1ccc(F)cc1 | - | - | - | 42.7 | - | -
COCCN(CC(=O)Nc1cccc(C)c1C)C(=O)c1cc(-c2ccncc2)nc2ccccc12 | - | - | - | - | . | .
CC1=C(SCCC#N)S/C(=C2\SC(C)=C(SCCC#N)S2)S1 | - | - | - | 46 | - | 69
O=C(CCCCn1c(=O)c2ccccc2n(Cc2ccccc2F)c1=O)NC1CCN(Cc2ccccc2)CC1 | - | - | - | 40.4 | - | -
Cc1ccc(Cc2c(-c3cccc(Cl)c3)nc3ccc(Br)cn23)cc1 | . | . | . | - | . | .
O=S(=O)(c1ccccc1)N1CCN(S(=O)(=O)c2ccccc2)C1 | - | - | - | 41 | - | -
